High-throughput results (PubChem BioAssay)
TRHR PAM: allosterically enhances the human TRH receptor; 360,000 compounds, 0.66% hits; P34981; TRHR cells, fluo-8 calcium fluorescence, EC20 TRH enhancement; enhancement, % at 2 µM; AID 493056; in the data active = enhancement above about 30%; note: 0% is about no effect
Target sequence (P34981 whole entry, looked up): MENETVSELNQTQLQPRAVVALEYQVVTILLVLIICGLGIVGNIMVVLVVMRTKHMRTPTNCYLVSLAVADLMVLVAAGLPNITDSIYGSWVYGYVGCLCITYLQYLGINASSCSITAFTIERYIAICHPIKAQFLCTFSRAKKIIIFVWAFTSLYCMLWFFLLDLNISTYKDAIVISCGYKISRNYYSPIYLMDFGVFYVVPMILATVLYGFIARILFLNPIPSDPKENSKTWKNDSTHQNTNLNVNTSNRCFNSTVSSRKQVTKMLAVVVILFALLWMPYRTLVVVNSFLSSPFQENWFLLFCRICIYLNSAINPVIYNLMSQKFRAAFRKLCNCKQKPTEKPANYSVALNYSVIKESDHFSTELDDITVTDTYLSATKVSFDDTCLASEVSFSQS
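TRHR-expressing cells loaded with fluo-8 calcium dye were read kinetically (ex 480/em 530) during compound addition, then stimulated with an EC20 of TRH (10 nM final). Enhancement of the Gq-mediated intracellular calcium response was scored.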
D1 potentiator: enhances dopamine response at the human D1 receptor | P21728 | HEK293 TREx D1 cells, calcium flux, dopamine EC20 potentiation | potentiation, % at 10 µM | 360,000 compounds, 0.036% hits; in the data active = potentiation above about 30%; note: 0% is about no effect
LDHA block: inhibitors of human lactate dehydrogenase A. purified LDHA, NADH/diaphorase-resazurin fluorescence; hits give low values. activity change, % (values are at about 110 or 230 µM). 480,000 compounds, 0.15% hits. AID 1347041; in the data active = activity change below about -30%;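 note: plate controls were DMSO wells for no effect and wells without enzyme for full effect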
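Human LDH5 (2 nM) was incubated with 0.06 mM NADH and 0.2 mM pyruvate for 5 min at room temperature in Tris pH 7.4. Remaining NADH was coupled through diaphorase/resazurin, and resorufin fluorescence was read at 0 and 20 min.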
D1 antag: blocks dopamine activation of the human D1 receptor | P21728 | HEK293 TREx D1 cells, calcium flux, dopamine EC80; hits give low values | activity change, negative = inhibition, % at 10 µM | AID 504652 | 360,000 compounds, 3.2% hits; in the data active = activity change below about -30%; note: % is set by controls: 0 for no effect and ±100 for the full control effect
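Allosteric or orthosteric antagonism assessed as attenuation of the calcium response to EC80 dopamine, added 180 s after compound, in induced HEK293 Trex D1 cells loaded with no-wash calcium dye.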
D1 ag: activates the human D1 dopamine receptor | P21728 | HEK293 T-REx D1 cells, calcium flux, agonist mode | activation, % at 2 µM | 360,000 compounds, 1% hits | AID 504660; note: 0% is about no effect
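Tetracycline-induced HEK293 TREx D1 cells, force-coupled to calcium signalling, were dye-loaded with a no-wash calcium kit. Compound was pin-added after a 10 s baseline. Fluorescence was read kinetically at 1 cycle/s for 180 s, with calcium rises flagged as agonism.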
TRHR ag: agonists of human TRH receptor; P34981; TRHR cells, calcium flux fluo-8, FDSS agonist mode; activation, % at 2 µM; 360,000 compounds, 0.18% hits; note: 0% is about no effect
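TRHR-expressing cells loaded with fluo-8 calcium dye; 23 nL library compound pin-transferred, kinetic FDSS fluorescence (Ex 480/Em 530) recorded about 180 s for agonist-induced calcium release, before a 10 nM TRH EC20 addition for potentiator mode.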
Numbers without * were called inactive; . = not tested or not shown; ! = not confirmed by another sample. Compounds with a hit are over-represented: about 3.6% of the library has one in this group of screens. Cut-off read from the data, not from the text of the source, unless noted: active = activation above about 30%; inactive = the rest.

SMILES | TRHR PAM | D1 potentiator | LDHA block | D1 antag | D1 ag | TRHR ag
Brc1ccc(CN2CCSCC2)cc1 | 6 | -6 | -30* | -13 | -1 | -1
CN(CC1CCCN(CCc2cccc(C(F)(F)F)c2)C1)C(=O)c1ccco1 (stereo not given) | 24 | 11 | -2 | -40* | 3 | 3
CCn1c(C(=O)N2CCC(C(=O)N3CCN(c4cccc(C)c4C)CC3)CC2)cc2sccc21 | 2 | -4 | -3 | -15 | 3 | 0
COc1ccc(C2CC(c3ccccc3)=NN2C(=O)COC(=O)c2cc(S(=O)(=O)N3CCOCC3)ccc2Cl)cc1 (stereo not given) | 40* | 0 | -10 | -14 | 9 | 1
O=[N+]([O-])c1ccc(O)c(-c2cc(C(F)(F)F)nc(-c3ccccc3)n2)c1 | -6 | -6 | 0 | -48* | 36* | 7
CCCCCC(O)(CCN1CCCCC1)c1ccc(OCC)cc1 (stereo not given) | 6 | -1 | -5 | -2 | 35* | 0
COc1ccc2nc(NC(=O)c3cccc(-c4cc5ccccc5oc4=O)c3)sc2c1 | 0 | -7 | -4 | -33* | 2 | 1
COc1cc(OC)cc(C(=O)NC(C)c2ccc(Br)cc2)c1 (stereo not given) | -9 | -1 | -7 | 4 | 41* | 0
C=CCNC(=O)NC(C)(C)C(=O)O | . | . | -2 | . | . | .
COc1cccc2c1C(=O)c1c(O)c3c(c(O)c1C2=O)C[C@@](O)(C(C)=O)C[C@@H]3O[C@H]1C[C@H](N)[C@H](O)[C@H](C)O1 | -2 | -3 | -3 | 12 | 44* | 20
Cc1cc(C)c(NC(=O)CN(C)C(C)C(=O)N2CCc3ccccc32)c(C)c1 (stereo not given) | 32* | -2 | -3 | 7 | 1 | -1
CCCN(Cc1nnc(-c2ccccc2Cl)o1)C(=O)c1cc2ccccc2o1 | -14 | -4 | 1 | -31* | 12 | -1
CC(C)NCCCCOc1ccc(Br)cc1Cl | 8 | -5 | -15 | -25 | 50* | -1
Cc1ccc(S(=O)(=O)N2CCCN(C(=O)C3CC(=O)Nc4cc(F)ccc43)CC2)cc1 (stereo not given) | . | . | -12 | . | . | .
CCC(=O)Nc1sc2c(c1C#N)CCC(C)C2 (stereo not given) | . | . | -2 | . | . | .
CS(=O)(=O)N1CCC(C(=O)Nc2cc(Cl)c(Cl)cc2Cl)CC1 | -12 | 1 | 0 | -34* | 6 | 0
COc1ccc(C(=O)NNC(=O)C(=O)NCc2ccccc2)cc1 | 4 | -3 | 5 | -48* | 1 | -1
CCN1CCN(Cc2c(O)ccc3c2O/C(=C\c2ccccc2)C3=O)CC1 | 3 | -6 | 2 | -22 | 51* | 10
CCOc1ccc(C(=O)Nc2ccc(S(=O)(=O)N3CCN(C)CC3)cc2)cc1 | 5 | -18 | -9 | 0 | 9 | -1
Cc1ccccc1NC(=O)CCC(=O)N/N=C/c1ccncc1 | -3 | -3 | -3 | -40* | 11 | 3
COc1cc(/C=C(\C#N)C(=O)NCc2ccccc2)ccc1OCc1ccc(C(=O)O)cc1 | 1 | -3 | -13 | -5 | 3 | 0
Cc1ccc(C)c(Nc2nc(-c3ccccc3)cs2)c1 | . | . | 6 | . | . | .
O=C(/C=C/c1cccc2ccccc12)c1cccs1 | . | . | 7 | . | . | .
Cc1ccc2c(COC(=O)c3cccs3)cc(=O)oc2c1 | . | . | -18 | . | . | .
COc1ccc(C)cc1S(=O)(=O)NCCN1CCOCC1 | 40* | -9 | 0 | 8 | 5 | 1
COc1ccc2c(CCNC(=O)Nc3ccccc3)c[nH]c2c1 | -7 | 0 | -5 | -19 | 5 | 2
Cc1cc(=O)oc2cc(OCC(=O)N3CCCc4ccccc43)ccc12 | -10 | -8 | 2 | -35* | 2 | -3
Cc1c(NC(=O)c2cc(-c3ccc(Cl)cc3)on2)c(=O)n(-c2ccccc2)n1C | 30*! | -10 | -13 | -8 | 2 | -1
CCOC(=O)/C(C#N)=C\C=C1C=CN(C)C=C1 | 0 | -3 | 0 | -20 | 45* | 19
